Results filed as inconclusive are left out. Activity calls are given as the source filed them. The call rests on the fitted dose curve; in most records, active means well fitted inhibition curve with a large enough effect; inconclusive means small, poorly fitted or top-dose-only effect; inactive means flat fitted curve, though single readings scatter.
molecular target: Luciferin 4-monooxygenase (Photinus pyralis) (UniProt P08659); experiment: Biochemical firefly luciferase enzyme assay for NPC (AID 624030);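 further: purified P. pyralis luciferase at 10 nM with luciferin and ATP substrate; 0% = DMSO and -100% = full luciferase inhibition by PTC124 control; nearly all actives have a fitted effect of over 70% in size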; settings: purified P. pyralis luciferase, luminescence, 5 min; series mostly up to 58.6 µM; activity change, negative = inhibition: at the top concentration
Method in brief: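 Counter-screen for direct inhibition of the luciferase enzyme by approved-drug library compounds, run at 10 nM enzyme in 50 mM Tris acetate (final). Luminescence was read within 5 min of enzyme-buffer addition and normalized to PTC124 versus DMSO (0%).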

Chain of Luciferin 4-monooxygenase (Photinus pyralis) (P08659 whole entry, looked up): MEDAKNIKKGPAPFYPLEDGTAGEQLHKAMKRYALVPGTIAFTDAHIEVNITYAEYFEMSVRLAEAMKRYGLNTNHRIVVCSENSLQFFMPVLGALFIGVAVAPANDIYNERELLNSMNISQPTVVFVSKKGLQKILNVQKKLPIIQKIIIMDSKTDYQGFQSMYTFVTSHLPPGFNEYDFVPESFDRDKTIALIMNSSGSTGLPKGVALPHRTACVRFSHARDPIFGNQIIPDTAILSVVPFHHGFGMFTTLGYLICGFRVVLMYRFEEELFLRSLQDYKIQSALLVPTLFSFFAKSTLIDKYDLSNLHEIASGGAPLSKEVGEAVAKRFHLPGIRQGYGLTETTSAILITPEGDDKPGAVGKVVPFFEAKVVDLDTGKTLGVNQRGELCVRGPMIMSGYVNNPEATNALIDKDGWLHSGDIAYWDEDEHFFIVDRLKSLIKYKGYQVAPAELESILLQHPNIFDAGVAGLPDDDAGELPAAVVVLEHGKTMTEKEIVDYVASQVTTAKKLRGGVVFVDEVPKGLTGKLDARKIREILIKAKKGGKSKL

| SMILES | activity change, negative = inhibition |
| --- | --- |
| Cc1cc(N)c2cc(NC(=O)Nc3ccc4nc(C)cc(N)c4c3)ccc2n1 | 9.68% (inactive) |
| O=C1OC2(c3ccc(O)cc3Oc3cc(O)ccc32)c2ccccc21 | -5.09% (inactive) |
| CCCCCCCCCCOCC(O)CN (stereo not drawn) | -1.64% (inactive) |

From PubChem BioAssay (NCATS)
